Compound activity as filed in PubChem.
D2 ag-1: agonists of human D2 dopamine receptor (beta-arrestin) | P14416 | DiscoveRx PathHunter D2 beta-arrestin, luminescence, 90 min; 100% = 57 uM dopamine signal | activation, % (no concentration beside the values) | 360,000 tested, 0.084% active; in the data active = activation above about 40%
Target sequence (P14416 whole entry, looked up): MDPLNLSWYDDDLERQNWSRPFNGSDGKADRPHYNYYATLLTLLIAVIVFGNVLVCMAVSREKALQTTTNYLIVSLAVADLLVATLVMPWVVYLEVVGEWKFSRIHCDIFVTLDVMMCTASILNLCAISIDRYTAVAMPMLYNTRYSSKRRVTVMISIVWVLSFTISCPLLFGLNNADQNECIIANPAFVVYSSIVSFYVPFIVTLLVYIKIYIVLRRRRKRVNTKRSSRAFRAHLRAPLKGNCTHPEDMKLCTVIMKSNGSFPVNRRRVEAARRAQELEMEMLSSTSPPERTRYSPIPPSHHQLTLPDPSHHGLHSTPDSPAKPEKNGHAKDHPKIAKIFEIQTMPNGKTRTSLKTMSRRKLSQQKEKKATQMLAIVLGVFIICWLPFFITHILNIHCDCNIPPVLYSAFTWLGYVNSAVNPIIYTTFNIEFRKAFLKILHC
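DiscoveRx PathHunter D2 beta-arrestin cells (2,100/well) attached overnight, then compound-stimulated 90 min at 37 C in HBSS/10 mM HEPES/0.1% Tween-20 buffer; beta-galactosidase complementation read by luminescence after 1 h at ambient temperature. Dopamine 57 uM final (EC100) as control.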
D2 ag-2: activates the human D2 dopamine receptor; P14416; HEK293 T-REx D2 cells, calcium flux agonist mode; activation, % at 2 µM; 340,000 tested, 0.53% active; AID 485358;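 active = activation over 3 SD above normal in the single-dose calcium agonist read, cut at about 30% in these data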
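Calcium-flux readout, 1 cycle/sec over 180 s following compound pin transfer, in inducible HEK293 Trex D2 cells (force-coupled); dopamine controls included. Positive calcium responses during this window marked compounds as potential agonists.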
D2 PAM-1: D2 dopamine receptor (human) potentiation. HEK293 T-REx D2, calcium flux, EC20 dopamine potentiation. potentiation, % at 10 µM. 340,000 tested, 0.34% active. AID 485347;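 active = potentiation over 3 SD above the plate norm, cut at about 30% in these data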
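Potentiation of an EC20 dopamine calcium response is measured in a force-coupled, tetracycline-inducible Hek293 Trex D2 line. Compound-only kinetic reads over 180 s flag agonists before dopamine addition.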
D2 PAM-2: potentiates the human D2 dopamine receptor allosterically; 360,000 tested, 0.23% active; DiscoveRx D2 beta-arrestin cells, luminescence, 90 min; 100% = 57 uM dopamine signal; AID 624464; potentiation, % (test concentration not listed); in the data active = potentiation above about 50%
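PathHunter beta-arrestin assay in DiscoveRx D2 cells. Compounds were added with an EC20 of dopamine (50 nM final) for 90 min at 37 deg C. Luminescence was read 1 h after detection reagent, with 57 uM dopamine as the EC100 control.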
D2 antagonist: antagonizes the human D2 dopamine receptor; AID 485344; HEK293 TREx D2 cells, calcium flux, dopamine EC80; P14416; 340,000 tested, 2% active; inhibition, % at 10 µM; in the data active = inhibition above about 30%; inactive = below that, where a call was filed
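Read-out: kinetic calcium fluorescence (1 cycle/s) in inducible HEK293 T-REx D2 cells after an EC80 dopamine addition that followed 180 s compound preincubation. Loss of the dopamine response indicates antagonism.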
Of the large screens only hits and unclear results are named; the others gave an inactive call. A selection: hits, their analogues and other compounds. The true share with any hit is near 2.4%.

COc1ccc(CC(=O)N(Cc2nc(-c3ccc(C)cc3)no2)C(C)C)cc1	none (no result: D2 ag-1, D2 PAM-2, D2 antagonist)
COc1ccc(/C=C/C(=O)Nc2ccc3nc(N4CCC(C)CC4)cc(C)c3c2)cc1OC	none (no result: D2 ag-1, D2 PAM-2, D2 antagonist)
Cc1ccc(NC(=O)c2oc3ccc(S(=O)(=O)N4CCCCCC4)cc3c2C)c(C)c1	none (no result: D2 ag-1, D2 PAM-2, D2 antagonist)
Cc1cc(=O)nc2c3ccccc3n(C(C)C(=O)Nc3c(F)c(F)c(F)c(F)c3F)n12 (stereo unspecified)	D2 antagonist 45
Cc1cc(=O)[nH]c(SCC(=O)Nc2ccc(F)cc2)c1C#N	none
COc1ccc(NC(=O)CN(c2ccccc2OC)S(C)(=O)=O)c(OC)c1	none (no result: D2 ag-1, D2 PAM-2, D2 antagonist)
COc1ccc(/C=N/NC(=O)COc2ccccc2-c2ccccc2)cc1	D2 antagonist 39
COc1ccc(F)cc1C(=O)C1CCCN(Cc2ccc(Sc3nncn3C)o2)C1 (stereo unspecified)	D2 antagonist 30.9
Cc1cc(C)cc(N2C(=O)CSC23C(=O)N(CC(=O)NCCc2ccccc2)c2ccccc23)c1 (stereo unspecified)	none (no result: D2 ag-1, D2 PAM-2, D2 antagonist)
CCOC(=O)c1c(NC(=O)Nc2ccc(Cl)cc2)sc(C)c1C	D2 antagonist 36
CC(C)CCC(CCN1CCOCC1)c1ccc2c(c1)OCO2 (stereo unspecified)	D2 antagonist 30.9
COc1ccccc1N1CCN(CCC(=O)Nc2cccc(F)c2)CC1	none (no result: D2 antagonist)
O=C(CN1C(=O)COc2ccc(S(=O)(=O)NC3CCCC3)cc21)NCc1ccccc1Cl	none (no result: D2 ag-1, D2 PAM-2, D2 antagonist)
Cc1cc(/C=N/O)c(C)n1-c1ccc(Br)cc1	D2 antagonist 38
Cc1ccccc1OCCOCCN1CCCCCC1	none (no result: D2 ag-2, D2 antagonist)
COc1cccc(CNC(=O)Cn2c(=O)oc3cc(S(=O)(=O)N4CCCC4)ccc32)c1	none (no result: D2 ag-1, D2 ag-2, D2 PAM-2, D2 antagonist)
CSc1cccc(CNC(=O)C2CCC(=O)N(CCCN3CCCC3=O)C2)c1 (stereo unspecified)	D2 antagonist 86
Cc1ccc2nc3sc(C(=O)Nc4ccc(F)cc4)cc3cc2c1	none (no result: D2 ag-1, D2 PAM-2, D2 antagonist)
CCN(c1ccc(C)cc1C)S(=O)(=O)c1nnc(NC(=O)CC(C)C)s1	none (no result: D2 ag-1, D2 PAM-2, D2 antagonist)
COc1ccc(S(=O)(=O)N(CC(=O)NCc2ccncc2)c2ccc(C)cc2)cc1Br	D2 antagonist 33
CCc1ccc(N=c2c([N+](=O)[O-])nn(-c3ccccc3)n2O)cc1	D2 PAM-2 90
COc1ccc2ccccc2c1CNC(C)CCc1ccccc1 (stereo unspecified)	D2 antagonist 30.1
CC(=O)N1N=C(c2ccc(C)cc2)OC1c1ccc(C(C)C)cc1 (stereo unspecified)	none
CCCCn1c(Nc2ccccc2)nc2ccccc21	D2 antagonist 36
CCOC(=O)Cn1c(=O)c2c(nc(N3CCOCC3)n2C)n(C)c1=O	D2 antagonist 39
CCc1cc2c(=O)oc(-c3ccc(Br)cc3)nc2s1	D2 antagonist 33
CN1CCN(Cc2c(C#N)c3ccccc3n2C)CC1	none
COc1ccc(-c2nc(CS(=O)(=O)CC(=O)NCc3cccc(F)c3)c(C)o2)cc1	D2 antagonist 54
CC(C)=N/N=C1/NC(=O)C(CC(=O)Nc2cc(Cl)ccc2C)S1 (stereo unspecified)	D2 antagonist 46
CCCC/C=C1/CCC(CN(C)C)C1=O (stereo unspecified)	none (no result: D2 ag-2, D2 PAM-1, D2 antagonist)
COc1ccccc1/C=C1\SC(=S)N(CCC(=O)Nc2cc(C)on2)C1=O	none (no result: D2 PAM-1)
CN(Cc1ccccc1)C(=O)CC(=O)N(C)Cc1ccccc1	D2 PAM-1 33.6
Oc1c(Cl)cc(Cl)c2c1NCCC2	D2 ag-1 inconclusive, D2 antagonist 39
CCOC(=O)C1(CCOc2ccccc2)CCN(S(=O)(=O)N(C)C)CC1	D2 antagonist 43
Cc1cccc(C(=O)NC(=S)NNC(=O)c2cccs2)c1	none
Cc1ccc(CNC(=O)c2ccc([N+](=O)[O-])o2)cc1	D2 PAM-2 56
Oc1cccc(Nc2ncnc3ccccc23)c1	D2 antagonist 51
CC(C)(C)CN1CCC(Oc2cccc(C(=O)N3CCNC(=O)C3(C)C)c2)CC1	D2 antagonist 31.6
O=C(Cn1c(=O)n2nc(-c3ccccc3)nc2c2ccccc21)Nc1ccccc1C(F)(F)F	none (no result: D2 ag-1, D2 PAM-1, D2 PAM-2, D2 antagonist)
Cc1cc(Br)cn2c(Cc3ccsc3)c(-c3ccc(Cl)cc3)nc12	none (no result: D2 ag-2, D2 PAM-1, D2 antagonist)
O=C(NC1CCCC1)c1ccc2nc(-c3ccco3)c(-c3ccco3)nc2c1	D2 antagonist 33.3
